Test results as given in ChEMBL document CHEMBL1961873, “Compounds: GSK PKIS; Assays: Nanosyn kinase panel” (2012).
“And” between values parts separate entries of the source, which are not always exact repeats. Equal values may be shown once.

target: Serine/threonine-protein kinase 26 (Homo sapiens) (UniProt Q9P289); conditions: at 1 µM
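Also: mean inhibition of MST4 kinase activity, reported from the GSK PKIS inhibitor-set screening panel.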

Serine/threonine-protein kinase 26 (Homo sapiens), sequence (Q9P289 2-416 limits assumed): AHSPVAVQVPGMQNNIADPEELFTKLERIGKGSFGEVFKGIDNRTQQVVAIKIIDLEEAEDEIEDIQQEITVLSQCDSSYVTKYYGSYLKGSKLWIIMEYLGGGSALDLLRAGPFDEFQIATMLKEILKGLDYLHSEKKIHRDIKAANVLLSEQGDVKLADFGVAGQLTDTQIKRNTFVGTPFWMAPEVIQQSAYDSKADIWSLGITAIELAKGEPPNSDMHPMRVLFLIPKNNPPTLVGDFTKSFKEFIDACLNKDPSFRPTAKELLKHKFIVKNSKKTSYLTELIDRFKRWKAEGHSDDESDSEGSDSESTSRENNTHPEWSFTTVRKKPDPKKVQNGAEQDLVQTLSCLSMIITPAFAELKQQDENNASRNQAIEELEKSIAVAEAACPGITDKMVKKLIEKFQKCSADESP

First: NS(=O)(=O)c1ccc(N/N=C2\C(=O)Nc3ccc(C(=O)NCc4ccncc4)cc32)cc1
Second: CS(=O)(=O)Nc1ccc(-c2cc(-c3ccccc3)cc(C(N)=O)c2N)cc1
The inhibition of the first is higher: 6.51% for the first, -0.88% for the second.

Compared with CCCNc1cccc(-n2ncc3c(N/N=C/c4ccncc4)ncnc32)c1, COc1cccc(-n2ncc3c(N/N=C/c4ccc(C(=O)NCCN(C)C)cc4)ncnc32)c1 is higher in inhibition: -1.3% for the first, 0.63% for the second.

Going from c1cnn2ncc(-c3ccnc(NCCCN4CCOCC4)n3)c2c1 to FC(F)(F)CNc1nccc(-c2cnn3ncccc23)n1, the inhibition rises from -2.39% to -0.52%.

Going from O=C(Nc1n[nH]c2nnc(-c3cccnc3)cc12)C1CC1 to CC1=C(C(=O)Nc2ccc3[nH]nc(C)c3c2)C(c2ccc(C(F)(F)F)cc2)CC(=O)N1 (stereo unspecified), the inhibition falls from 1.72% to -2.31%.

Going from COC(=O)Nc1nc2cc(Oc3ccc(NC(=O)Nc4ccccc4)cc3)ccc2[nH]1 to COC(=O)Nc1nc2ccc(Oc3ccc(NC(=O)Nc4cc(C(F)(F)F)ccc4F)cc3)cc2s1, the inhibition rises from 0.25% to 1.71%.

Going from Fc1ccc(Nc2nccc(-c3c(-c4ccc(C(F)(F)F)cc4)nn4ncccc34)n2)cc1F to OCCCNc1nccc(-c2c(-c3ccc(F)cc3)nn3cc(C(F)(F)F)ccc23)n1, the inhibition rises from -0.83% to -0.53%.

Going from CCS(=O)(=O)c1ccc(OC)c(Nc2ncc(-c3cccc(F)c3)o2)c1 to COc1ccc(Nc2ncc(-c3ccccc3)o2)cc1OC, the inhibition falls from -0.44% to -5.3%.

Compared with N#Cc1ccc2c(-c3ccnc(NC4CC4)n3)c(-c3ccc(F)cc3)nn2c1, NC(=O)c1ccc2c(-c3ccnc(NCCCO)n3)c(-c3ccc(F)cc3)nn2c1 is lower in inhibition: -1.31% for the first, -2.28% for the second.

Going from Cc1cc(O)cc(C)c1/C=C/c1cncc(C(N)=O)c1 to COc1cc(Nc2ncc(-c3ccccc3)o2)cc(OC)c1, the inhibition falls from -0.01% to -4.28%.

Going from N#Cc1cccc(Nc2ncc(-c3ccccc3)o2)c1 to Fc1cccc(COc2ccc(Nc3ncncc3C#Cc3ccccc3)cc2Cl)c1, the inhibition rises from -0.74% to 0.47%.

Going from CC1=C(C(=O)Nc2ccc3[nH]ncc3c2)C(c2ccc(F)cc2)N=C(c2ccc(C(F)(F)F)nc2)N1 (stereo unspecified) to CS(=O)(=O)CCNCc1ccc(-c2ccc3ncnc(Nc4ccc(OCc5cccc(C(F)(F)F)c5)cc4)c3c2)o1, the inhibition rises from -0.15% to 0.42%.

First: COc1cc2c(cc1Nc1nc(Nc3cccc(F)c3C(N)=O)c3cc[nH]c3n1)N(C(=O)CN1CCN(C(C)C)CC1)CC2
Second: COc1cc(N2CCN(C(C)C)CC2)ccc1Nc1nc(Nc2cccc(F)c2C(=O)O)c2cc[nH]c2n1
The inhibition of the first is lower: 2.14% for the first, 2.17% for the second.

Compared with Cn1c(-c2nonc2N)nc2cnccc21, COc1cccc(Nc2nccc(-c3cnn4ncccc34)n2)c1 is higher in inhibition: -1.1% for the first, 3.21% for the second.

Going from CN(c1ccc(NC(=O)NCCN2CCOCC2)cc1)c1ccnc(Nc2ccc(CS(C)(=O)=O)cc2)n1 to O=C(O[C@H]1CN[C@H](C#Cc2cc3ncnc(Nc4ccc5c(ccn5Cc5cc(F)ccc5F)c4)c3s2)C1)N1CCOCC1, the inhibition falls from 0.96% to 0.81%.

In the case of c1ccc(-c2n[nH]cc2-c2ccnc(-c3ccc(OCCn4ccnc4)cc3)c2)nc1, the inhibition is reported as 3.16%.

For CN1CCC(C(=O)Nc2n[nH]c3nc(-c4ccc(O)cc4)c(Br)cc23)CC1, the inhibition was 21.2% and 19.8%.
With Nc1nccc(-c2c(-c3ccc(F)cc3)ncn2C2CCNCC2)n1 the inhibition was 5.19% and 1.66%.
